# Reference: the supplement of paper PMC10338343
# ± gives the standard deviation.
# Test system: MILI (PIWIL2) piRISC loaded with piRNA #1 (26 nt)
# Experiment: pre-steady-state target cleavage rate (min^-1); guide: piRNA #1 5'p-UGAGGUAGUAGGUUGUAUAGUAUCCA; MIWI and MILI are mouse PIWI proteins and EfPiwi is from a freshwater sponge; tags in brackets are library labels; higher = faster piRNA-guided slicing of the target
# Details: auxiliary factor: 500 nM mouse GTSF1
# In short: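 A transcribed, DNA-blocked target RNA library (0.1 nM) and 1 nM active affinity-purified piRISC bearing one synthetic guide were incubated in HEPES–potassium acetate buffer at 33 °C for 0–8 or 0–960 min, either with or without 500 nM GTSF1 partner protein. Uncleaved targets were sequenced, normalised to depth and to weakly complementary targets, and pooled over three trials, with k3 capped at 0.0001 min^-1. The pre-steady-state cleavage rate was derived with a burst-and-steady-state fit.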
row,Sequence,pre-steady-state target cleavage rate
1,GGAGUGGAUUCUAAACAACCUACUACCUCA,0.143 ± 0.0089
2,GGAGACGAUACUAUACUUGCUACUACCUCA,0.0658 ± 0.0062
3,GGAGACCUAUGUAUACAACCUUCAACCUCA,0.00276 ± 0.0024
4,GGAGACGAUACUAUAAACCUACUACCUCA,0.0257 ± 0.0077
5,GGAGACCUUACUAUACAACGUACAACCUCA,0.0226 ± 0.0031
6,GGAGACCUAUGAUAACAAGCUACUUCCUCA,0.00574 ± 0.0027
7,GGAGUGGAUACUAUUGUACCUACUACCUCA,0.115 ± 0.0083
8,GGAGUGGAUUCUAUACAACCUACUUCCUCA,0.00383 ± 0.0021
9,GGAGACCUUACUAUACAACGUACUACCACA,0.0216 ± 0.0046
10,GGAGACCUAACUAUACAACCUACUACUCA,0.141 ± 0.033
11,GGAGACCAUUCUAUUCAACCUACUACCUCA,0.102 ± 0.012
12,GGAGACCAUACUUUAGAACCUACUACCUCA,0.134 ± 0.013
13,GGAGACCUAUGAUAUGUACCUAGUUCCUCA,< 0.0001
14,GGAGACCUUACUAUACAACGUAGUACCUCA,0.015 ± 0.0045
15,GGAGACCUAUCUAUAGAACGUACUACCUCA,0.00596 ± 0.0017
16,GGAGUGGAUAGUAUAGAACCUACUACCUCA,0.146 ± 0.013
17,GGAGACCUAUCUAUUCAACCUUCUACCUCA,0.0069 ± 0.0028
18,GGAGACCUAUGUAUACUACCUACUUCCUCA,0.0346 ± 0.0069
19,GGAGACCUUACUAUACAACCUACUAUCUCA,0.0879 ± 0.0097
20,GGAGACCUAUCUAUACAAGCUACUACCUCA,0.193 ± 0.017

row,Sequence,pre-steady-state target cleavage rate
1,GGAGACCAUACUAUACAUCGUACUACCUCA,0.0535 ± 0.0071
2,GGAGACCUAUGAUAACAUCCUACUAGCUCA,0.00409 ± 0.0032
3,GGAGACCAUACAAUACAAGCUACUACCUCA,0.205 ± 0.016
4,GGAGACCAUACAAUACAACCAACUACCUCA,0.00736 ± 0.0032
5,GGAGACCUAACUAUACAACCUACAACCUCA,0.108 ± 0.026
6,GGAGACCUAACUAUACAACCUACUCACCUCA,0.147 ± 0.032
7,GGAGACCUAUGAUAUCAAGCUACAACCUCA,0.00699 ± 0.0025
8,GGAGACCUAUCUAGACAACCUACUACCUCA,0.103 ± 0.016
9,GGAGACCUAUCUAUACUAGCUACUACCUCA,0.0865 ± 0.011
10,GGAGACCUAUCUAUACAACCUAAUACCUCA,0.0234 ± 0.0057
11,GGAGACCUAUGAUAUGUGCCUACUACCUCA,< 0.0001
12,GGAGAGGAUACUAUAGAACGUACUACCUCA,0.00602 ± 0.0021
13,GGAGACCUUACUAUACAUGCUACUACCUCA,0.111 ± 0.0086
14,GGAGACCUAUGAUUACUACCUACUACCUCA,0.00306 ± 0.0021
15,GGAGACCUAUCUAUACAACCAACUACCUCA,0.00522 ± 0.0024
16,GGAGACCAUACUAUUCAACGUACUACCUCA,0.019 ± 0.0049
17,GGAGACCAUAGUAUACAACGUACUACCUCA,0.0174 ± 0.0033
18,GGAGACCUAACUUACAACCUACUACCUCA,0.0068 ± 0.0056
19,GGAGACCUAUGUAUACAACCUACUACCUCC [g2:g19:cont:t1C],0.0539 ± 0.0077
20,GGAGACCUAUGUAUACAACCUACUUCCUGA,0.00819 ± 0.0021
